We go through 40 sequences from the supplement of paper PMC10681739.

For the first experiment, the target named is T1, ETS1 (UniProt P14921).
T1 sequence: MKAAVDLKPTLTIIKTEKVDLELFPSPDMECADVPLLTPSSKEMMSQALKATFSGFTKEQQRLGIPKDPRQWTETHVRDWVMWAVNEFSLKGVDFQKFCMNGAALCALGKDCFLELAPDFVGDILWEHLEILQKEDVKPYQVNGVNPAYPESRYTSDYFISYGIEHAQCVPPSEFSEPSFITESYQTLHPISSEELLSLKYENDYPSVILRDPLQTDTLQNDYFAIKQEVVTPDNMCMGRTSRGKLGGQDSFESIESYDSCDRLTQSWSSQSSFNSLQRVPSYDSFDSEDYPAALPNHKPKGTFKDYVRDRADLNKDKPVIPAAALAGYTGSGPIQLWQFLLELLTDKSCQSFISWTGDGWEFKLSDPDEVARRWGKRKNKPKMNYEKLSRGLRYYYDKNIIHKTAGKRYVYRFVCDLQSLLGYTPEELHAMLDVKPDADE
Kind of experiment: ETS1 binding intensity (PBM fluorescence), ETS1 alone (arbitrary fluorescence units); higher = stronger binding. The following applies: ETS1 concentration 1 nM; RUNX1 concentration 0 nM.
CTTGTTATCCTTCCGGAGGCGGTAACTCATGAGAGA registered an ETS1 binding intensity of 497. ATTAAAGACTTCCGTGCAAGACCACAGCTGCCTGAC returned an ETS1 binding intensity of 555. AGGAGTGACGAGGCGGACGTGCGGGGGCGGGGGTGT returned an ETS1 binding intensity of 461.

GGAGCGACGGAAGCACCTGAAGCGGTCTTTCCCCGA: the ETS1 binding intensity is 514.

The sequence CCGAGACACATGGGATGTGGGCGGGAGGAGGAATTG returned an ETS1 binding intensity of 715. Consider CTCCTGAGGAAGTAGTTACAGACACCACAGCGGAGG, for which the ETS1 binding intensity came to 511. CAAGCCACTTCCTTTCTTGCTCCCACAACCTGTGTT showed an ETS1 binding intensity of 579. On the same count and under the same terms, the same measure for CTTCCATCCAGGAAGCTTGTGGTGCAACAGCAGTGT: 840; for GCTGCGCAGAGGAAACCAGGCTTGTTGGTTTTCATG: 432. As to GTGCAGGCAATGAGGATGTTGTGGGGGAGACAGGGA, the ETS1 binding intensity is 746. Still for that read-out and setting: the result for TGAAGGAGCGGAAGGGTTGCTTGCAGACCGCACGGT reads 574; that for GTACGCTCTTCACTTCCCGTACCCGCGCCCGGCAGG, 609. In turn, GTCGGGAAGTAGGCGGGGTGACGTGTGGTTGACGAG displayed an ETS1 binding intensity of 426. The sequence TAGAAAAGGAAGCAGGGTAGGTGTGGTATCTGGGTC returned an ETS1 binding intensity of 587. Regarding TAAATAGGAAGTCAGAGTTTACTGCCGAACCCACAG, the ETS1 binding intensity is 616.

For the next experiment, the target named is T1, ETS1. Kind of experiment: TF binding intensity (PBM fluorescence), negative control probe (arbitrary fluorescence units); higher = stronger binding.
Details: not given
As to the method:
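gcPBM negative-control 36-bp genomic probes lacking TF binding sites. Each was incubated with recombinant human ETS1 or RUNX1 alone and detected by antibody fluorescence. Values are medians over replicate spots (4 spots for the ETS1-RUNX1 arrays, 3 for the ETS1-ETS1 array). The probes sit in constant array flanks that are not printed.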
For the sequence “AGAGCCACAGTGTGGCTTGGCTGGTAAATTATTTGT (protein concentration 10 nM)”, the TF binding intensity came to 109. In turn, “CCCCTCCAGACTCCCCTGACCCAGGGTGGAGGACAT (protein concentration 10 nM)” had a TF binding intensity of 161. Consider “TTTTTCTTTTAATTTTTCTTTTTTATTCTATTTTTT (protein concentration 10 nM)”, for which the TF binding intensity stood at 117.

“ATAAAACACAGTGTACAGTGACCTTTTAATCACAAC (protein concentration 10 nM)” came in with a TF binding intensity of 132. Sequence “CTCTGCCCAGTTGGTTGTGGCTCTTCATTACTGTGG (protein concentration 1 nM)” gave a TF binding intensity of 512. “CGGACTGGGAGTTTGACCGCGTTGACGACGGCTCGC (protein concentration 1 nM)” came in with a TF binding intensity of 446. “ATGGATAAGAATGTCTGTGGGTAGCTGTCTCCTCTT (protein concentration 1 nM)” gave a TF binding intensity of 444. Turning to “CCTGAGGCCTGCCCCAGTCACCTGTATTTACCCTGC (protein concentration 10 nM)”, the TF binding intensity amounted to 122. On to “CACACACTAAATCTCTGTACTAAATGAAAGGTTGCT (protein concentration 10 nM)”, for which the TF binding intensity came to 139. As to “TATTTTCCAAAAGTGGCCACAACAACATCTGCCAAC (protein concentration 1 nM)”, the TF binding intensity is 442. Take “TACTACTATAAAGATGGATACATGTCGTTATACATT (protein concentration 10 nM)”: the TF binding intensity turned out to be 106. On to “CAGTGCAGCTGTTTGCCATGTGGGCCCACACCACTG (protein concentration 10 nM)”, for which the TF binding intensity turned out to be 126. Same read-out and setting: the same measure for “GAAATCACGGGACCCCGAGCGGTTGGAGATCTGCCA (protein concentration 10 nM)”: 91.7; for “CCCACTGTAATAGGCAGATACTGATGAAGTCCTGCA (protein concentration 10 nM)”: 147; for “CCTGTTTGAAAGAGAAAGAGGGCAGAGTGTGACATG (protein concentration 10 nM)”: 160. “AACACTCAGTGTATTTTAATAAACAACATTTTTTAA (protein concentration 10 nM)” yielded a TF binding intensity of 96.6. For the sequence “CTGCTGGGTGGAGTGTGGACAAGCGGCCTTTGCATC (protein concentration 10 nM)”, the TF binding intensity was determined as 150.

As for “AAAGGCAGATCTCCAAATCTCCAGGCCTGCTCGTTG (protein concentration 10 nM)”, the TF binding intensity is 96.1. Same read-out and setting: the same measure for “CCTGTTCTGTGTTTGGAGCCAGCAGAGCAGGGAGGA (protein concentration 10 nM)”: 153; for “AGTTCAAAAAAGCCCAAATGCTATAGGGACAACAAC (protein concentration 10 nM)”: 148. For “TTTCTTCACACCACAAGCAGAGAGCAGCGAGAGAGA (protein concentration 10 nM)”, the TF binding intensity came out at 136. Regarding “TTATAATACATGTGCAGTATATTTTCTTGAAACTTC (protein concentration 10 nM)”, the TF binding intensity stood at 110. Still for that read-out and setting: the result for “ACCTGGCTGTCTGGCTCCTTACTTTCCACCATTTTC (protein concentration 10 nM)” reads 132; that for “ATAAAGTACATTAATTCATTCATCCAGCAAGAGTGT (protein concentration 10 nM)”, 122; that for “ACGAAAGTAAACAGTACTAGGTGCAGGGGCTTTAAT (protein concentration 10 nM)”, 117.

In another experiment the target is T1, ETS1. Kind of experiment: ETS1 binding intensity (PBM fluorescence) in presence of RUNX1, normalised to ETS1-only experiment (arbitrary fluorescence units); higher = stronger binding. The settings on record: ETS1 concentration 1 nM; RUNX1 concentration 25 nM.
CTTGTTATCCTTCCGGAGGCGGTAACTCATGAGAGA: the ETS1 binding intensity was determined as 352.

As for ATTAAAGACTTCCGTGCAAGACCACAGCTGCCTGAC, the ETS1 binding intensity was determined as 513. With AGGAGTGACGAGGCGGACGTGCGGGGGCGGGGGTGT, the ETS1 binding intensity came to 458. On to GGAGCGACGGAAGCACCTGAAGCGGTCTTTCCCCGA, for which the ETS1 binding intensity is 349. Regarding CCGAGACACATGGGATGTGGGCGGGAGGAGGAATTG, the ETS1 binding intensity is 941.

On to CTCCTGAGGAAGTAGTTACAGACACCACAGCGGAGG, for which the ETS1 binding intensity stood at 491. Same read-out and setting: the result for CAAGCCACTTCCTTTCTTGCTCCCACAACCTGTGTT reads 471; that for CTTCCATCCAGGAAGCTTGTGGTGCAACAGCAGTGT, 1100. In the case of GCTGCGCAGAGGAAACCAGGCTTGTTGGTTTTCATG, the ETS1 binding intensity is 457. As for GTGCAGGCAATGAGGATGTTGTGGGGGAGACAGGGA, the ETS1 binding intensity came to 732. Still for that read-out and setting: the result for TGAAGGAGCGGAAGGGTTGCTTGCAGACCGCACGGT reads 1360; that for GTACGCTCTTCACTTCCCGTACCCGCGCCCGGCAGG, 634. On to GTCGGGAAGTAGGCGGGGTGACGTGTGGTTGACGAG, for which the ETS1 binding intensity worked out at 546. As for TAGAAAAGGAAGCAGGGTAGGTGTGGTATCTGGGTC, the ETS1 binding intensity was 575. With TAAATAGGAAGTCAGAGTTTACTGCCGAACCCACAG, the ETS1 binding intensity is 523.
